Potency, outcome and activity change, positive = activation data for 11 compounds are collected here from PubChem BioAssay (Tox21).

“And” between values parts separate entries of the source, which are not always exact repeats. Equal values may be shown once. Inconclusive results are not listed. Where a structure was tested more than once in an assay, its records may differ in their call. The source made the active and inactive calls. Unless noted, calls come from the whole dose curve; as a rule, active = well fitted curve in the direction sought with a large enough effect in the repeat runs; inconclusive = weak or mixed curves; inactive = no such curve, though single readings can be large; an effect the other way counts as inactive or inconclusive.

A short description of assay [1]: qHTS assay to identify small molecule antagonists of the constitutive androstane receptor (CAR) signaling pathway - cell viability counter screen (AID 1224837). Note: nearly all actives have a fitted effect of over 45% in size. In outline: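 Cells are seeded, rested 4 hr at 37 C/5% CO2, dosed with compound (15-point series) and 50 nM CITCO, incubated a further 23 hr, and then CellTiter-Fluor reagent is added before fluorescence is read. The line is HepG2 with stable hCAR and CYP2B6-2.2kb.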
For orientation: Quantitative high-throughput screening tests each substance at several concentrations.

The nature of assay [2]: qHTS assay to identify small molecule antagonists of the estrogen related receptor signaling pathway with the pleiotropic PPARgamma coactivator (PGC) from Tox21 10K library - cell viability counter screen (AID 1224840; active = well fitted cell-killing curve with a large enough effect in the repeat runs, not every such curve was filed as active; note: nearly all actives have a fitted effect of over 40% in size). In outline: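 Cell viability is measured by CellTiter-Fluor fluorescence in PGC/ERR cells that receive compounds after a 6-hour attachment period and are then incubated 17.5 hours at 37 C.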

A short description of assay [3]: qHTS assay to identify small molecule antagonists of the estrogen related receptor signaling pathway with the pleiotropic PPARgamma coactivator (PGC) from Tox21 10K library (AID 1224841; call rule not given here; note: actives are mostly falling curves and most rising ones were filed inactive; nearly all actives have a fitted effect of over 50% in size). The gist of the method: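 Cells stably carrying the PGC/ERR reporter, seeded at 2,000 per well, received pin-transferred compounds 6 h post-plating. Exposure lasted 18 h at 37 C. Signal: One-Glo luminescence.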

Assay [4] in a line: qHTS assay to identify small molecule agonists of the estrogen related receptor signaling pathway with the pleiotropic PPARgamma coactivator (PGC) from Tox21 10K library (AID 1224842). Note: nearly all actives have a fitted effect of over 15% in size. The gist of the method: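 PGC/ERR reporter cells (NTP line) were seeded 2,000 per well, rested 6 h at 37 C/5% CO2, then pin-dosed with compounds in DMSO for 18 h at 37 C; luciferase read by One-Glo luminescence after 30 min at room temperature.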

Assay [5] addresses Thyrotropin receptor (Homo sapiens) (UniProt P16473). Kind of assay: qHTS assay to identify small molecule agonists of the thyroid stimulating hormone receptor (TSHR) signaling pathway (AID 1224843; calls by dose curve; note: nearly all actives have a fitted effect of over 45% in size). In outline: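 Using 15 concentrations per compound in triplicate, cAMP production was monitored in TSHR-HEK293 cells after 30 min compound incubation at RT; HTRF reagents followed, with fluorescence intensity recorded after 1 h.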

Assay [6] can be described thus: qHTS assay to identify small molecule agonists of the hypoxia (HIF-1) signaling pathway - cell viability counter screen (AID 1224844; calls by dose curve; note: nearly all actives have a fitted effect of over 50% in size). In outline: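 Viability counter screen: HRE-bla ME-180 cells plated 5 hrs before compound addition, treated 17 hrs at 37C and 5% CO2, then CellTiter-Glo added after the FRET reporter read; luminescence after 30 min.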
Assay [7] is described as follows: qHTS assay to identify small molecule agonists of H2AX (AID 1224845; active = well fitted activation curve with a large enough effect in the signal ratio in the repeat runs, not every such curve was filed as active; the % refers to the signal ratio). The gist of the method: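 Wild-type CHO-K1 cells plated overnight, then exposed 3 hr at 37C to compounds at 15 concentrations (0.76% DMSO). Lysed, then HTRF anti-pH2AX(S139)-cryptate/anti-H2AX-d2 detection after 24 hr at room temperature; emissions 665 and 620 nm.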
Assay [8] is described as follows: qHTS assay to identify small molecule agonists of the hypoxia (HIF-1) signaling pathway (AID 1224846; active = well fitted activation curve with a large enough effect in the signal ratio in the repeat runs, not every such curve was filed as active; the % refers to the signal ratio). In outline: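 Agonist mode reporter screen. ME-180 cells stably expressing bla under HRE control received test compounds in DMSO for 17 hrs (37C, 5% CO2), and beta-lactamase activity was then detected with the CCF4-AM FRET substrate.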
Assay [9] is described as follows: qHTS assay to identify small molecule agonists of H2AX - cell viability counter screen (AID 1224847; calls by dose curve; note: top concentration of the series differs between compounds; nearly all actives have a fitted effect of over 30% in size). In outline: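 Viability of CHO-K1 (wild type) cells after 3 hr compound exposure was measured by CellTiter-Glo luminescence.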
Assay [10] is described as follows: qHTS assay to identify small molecule antagonists of the estrogen related receptor (ERR) signaling pathway from Tox21 library (AID 1224848). Note: nearly all actives have a fitted effect of over 50% in size. The gist of the method: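 Tox21 10K compounds in DMSO tested for ERR pathway antagonism in NTP's ERR cell line; 18 h, 37 C exposure; ONE-Glo luminescence.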
Assay [11] can be described thus: qHTS assay to identify small molecule agonists of the estrogen related receptor (ERR) signaling pathway from Tox21 library (AID 1224849; calls by dose curve; note: nearly all actives have a fitted effect of over 15% in size). The settings on record: ERR reporter cell line, ONE-Glo luciferase, 18 h. The gist of the method:
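Quantitative HTS in agonist format: NTP ERR cell line, compounds transferred in DMSO after 6 h plating, 18 h incubation at 37 C, ONE-Glo luminescence endpoint.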

The nature of assay [12]: qHTS RealTime-Glo MT Cell Viability Assay in HepG2 cells - 24 hour (AID 1224867). Note: nearly all actives have a fitted effect of over 50% in size. The gist of the method:
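Cell number in HepG2 cultures estimated from NanoLuc luminescence generated by metabolic reduction of a prosubstrate by living cells. The homogeneous, nonlytic format allowed repeated reads at 0, 8, 16, 24, 32 and 40 h of compound exposure.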

A short description of assay [13]: qHTS RealTime-Glo MT Cell Viability Assay in HEK293 cells - 32 hour (AID 1224868). Note: nearly all actives have a fitted effect of over 50% in size. Note: potency is the fitted concentration of half-maximal effect. The gist of the method:
(§1)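 Homogeneous bioluminescent viability format in HEK293 cells (600 cells/well). Following 5 h at 37 C/5% CO2, 23 nL compound was pintooled; the signal was measured repeatedly during 40 h incubation.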

A short description of assay [14]: A CellTox Green Cytotoxicity Assay to monitor cytotoxicity in HEK293 cells - 0 hour (AID 1224869). Note: nearly all actives have a fitted effect of over 50% in size. The gist of the method:
(§2)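 Dead-cell fluorescence measured kinetically: asymmetric cyanine dye, HEK293, 600 cells/well, 5 h settle, 23 nL cpd/DMSO, 37 C, reads 0–40 h every 8 h.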

Assay [15] can be described thus: qHTS RealTime-Glo MT Cell Viability Assay in HepG2 cells - 40 hour (AID 1224870). Note: nearly all actives have a fitted effect of over 50% in size. The gist of the method: (§3)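 HepG2 cells mixed with RealTime-Glo MT reagents (NanoLuc plus cell-permeant prosubstrate) were seeded at 600 cells/well, incubated 5 h at 37 C/5% CO2, then pinned with compounds in DMSO; nonlytic luminescence tracked viability during 40 h treatment.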
The nature of assay [16]: A CellTox Green Cytotoxicity Assay to monitor cytotoxicity in HEK293 cells - 40 hour (AID 1224871). Note: nearly all actives have a fitted effect of over 45% in size. The gist of the method:
as §2

A short description of assay [17]: qHTS RealTime-Glo MT Cell Viability Assay in HEK293 cells - 16 hour (AID 1224872). The gist of the method: as §1
A short description of assay [18]: qHTS RealTime-Glo MT Cell Viability Assay in HepG2 cells - 8 hour (AID 1224873). Note: nearly all actives have a fitted effect of over 55% in size. In outline: as §3
The target of assay [19] is Nuclear receptor subfamily 1 group I member 3 (Homo sapiens) (UniProt Q14994). Kind of assay: qHTS assay to identify small molecule antagonists of the constitutive androstane receptor (CAR) signaling pathway (AID 1224838).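 Note: HepG2 cells stably expressing hCAR with CYP2B6 luciferase reporter stimulated by CITCO; nearly all actives have a fitted effect of over 40% in size.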 In outline: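 Luminescence from a CYP2B6-2.2kb promoter reporter in hCAR-expressing HepG2 cells reflects CAR signaling. Cells received compounds at 15 concentrations and 50 nM CITCO (final), then incubated 24 h at 37 C/5% CO2.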

The target is the same in assay [20]. Kind of assay: qHTS assay to identify small molecule agonists of the constitutive androstane receptor (CAR) signaling pathway (AID 1224839).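 Note: HepG2 cells stably carrying human CAR and a CYP2B6 luciferase reporter; nearly all actives have a fitted effect of over 15% in size.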 The gist of the method:
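Stable hCAR/CYP2B6-2.2kb HepG2 line in DMEM with 10% FBS; compounds (15 concentrations) and 0.75 uM PK11195 final, 24 h at 37 C/5% CO2, then ONE-Glo luminescence after 30 min.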
% is set by controls: 0 for no effect and ±100 for the full control effect.

Thyrotropin receptor (Homo sapiens), sequence (P16473 whole entry, looked up): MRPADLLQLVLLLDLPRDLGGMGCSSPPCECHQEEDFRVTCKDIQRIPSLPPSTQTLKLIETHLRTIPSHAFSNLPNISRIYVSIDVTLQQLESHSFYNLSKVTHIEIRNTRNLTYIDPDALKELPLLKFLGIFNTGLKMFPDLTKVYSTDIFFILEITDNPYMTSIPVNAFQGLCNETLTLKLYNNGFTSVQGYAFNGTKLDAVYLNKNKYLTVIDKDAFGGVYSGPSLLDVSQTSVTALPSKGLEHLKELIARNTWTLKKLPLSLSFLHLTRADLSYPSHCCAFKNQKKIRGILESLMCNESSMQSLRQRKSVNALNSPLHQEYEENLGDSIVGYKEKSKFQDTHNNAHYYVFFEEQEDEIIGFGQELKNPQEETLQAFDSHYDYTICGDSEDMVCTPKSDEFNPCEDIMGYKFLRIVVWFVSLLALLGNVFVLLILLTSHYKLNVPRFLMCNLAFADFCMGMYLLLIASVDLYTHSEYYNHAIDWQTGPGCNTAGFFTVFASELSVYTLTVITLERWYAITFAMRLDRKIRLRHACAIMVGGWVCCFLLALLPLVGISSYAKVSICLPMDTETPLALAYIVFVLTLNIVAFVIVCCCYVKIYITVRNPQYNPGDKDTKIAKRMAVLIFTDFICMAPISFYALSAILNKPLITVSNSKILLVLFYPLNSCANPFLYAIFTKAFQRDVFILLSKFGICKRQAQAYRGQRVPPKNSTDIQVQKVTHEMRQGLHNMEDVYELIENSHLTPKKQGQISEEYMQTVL
Nuclear receptor subfamily 1 group I member 3 (Homo sapiens), sequence (Q14994 whole entry, looked up): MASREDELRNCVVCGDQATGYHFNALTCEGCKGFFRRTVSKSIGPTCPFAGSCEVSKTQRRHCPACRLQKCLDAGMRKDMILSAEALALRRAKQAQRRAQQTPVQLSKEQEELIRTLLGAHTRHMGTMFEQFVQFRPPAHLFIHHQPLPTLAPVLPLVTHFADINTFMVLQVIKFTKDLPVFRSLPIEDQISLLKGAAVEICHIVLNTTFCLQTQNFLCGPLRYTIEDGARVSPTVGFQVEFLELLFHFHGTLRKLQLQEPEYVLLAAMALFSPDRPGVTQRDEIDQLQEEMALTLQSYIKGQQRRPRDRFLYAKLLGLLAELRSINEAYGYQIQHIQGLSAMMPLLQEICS

For `CC(C#N)CCC#N` (configuration not stated), the Potency entry in assay [1], in assay [2], in assay [3], in assay [5], in assay [6] and in assay [7] was “inactive” throughout. Further, the Potency result in [9], in assay [10], in assay [13], in assay [14] and in [16] was “inactive” in each case. Besides, the call in [4], in assay [8], in [12], in assay [15], in assay [17] and in [18] was inactive. Moreover, the activity change, positive = activation in assay [11] (at 92.4 µM (top of the series)) was 5.4% (inactive) and 2.56% (inactive).

Regarding `Clc1ccc(Cl)cc1`, the Potency result in assay [1], in assay [19], in [20], in assay [2], in assay [5] and in assay [6] was “inactive” throughout. Further, the Potency result in assay [7], in [9], in assay [13], in assay [14] and in assay [16] was “inactive” in each case. Also, the outcome in [12], in assay [15], in assay [17] and in [18] was inactive.

In the case of `COC(=O)NC(=S)Nc1ccccc1NC(=S)NC(=O)OC`, the Potency entry in [1], in [19], in assay [20], in assay [2], in [5] and in assay [6] was “inactive” throughout. The Potency entry in assay [7], in assay [9], in assay [13], in assay [14] and in [16] was “inactive” in each case. For the same compound, the outcome in assay [12], in [15], in assay [17] and in [18] was inactive.

`c1ccc(-c2ccccc2)cc1`: the Potency result in assay [1], in assay [2], in [5], in [6], in assay [7] and in [9] was “inactive” throughout. Moreover, the Potency result in assay [13], in assay [14] and in assay [16] was “inactive” throughout. The outcome in assay [8], in assay [12], in assay [17] and in [18] was inactive.

As for `CC(C)OC(=O)Nc1ccccc1`, the Potency result in [1], in assay [19], in [2], in assay [3], in assay [5] and in [6] was “inactive” in each case. Further, the Potency entry in assay [7], in [9], in assay [10], in assay [13], in assay [14] and in assay [16] was “inactive” in each case. The call in assay [4], in assay [12], in assay [15], in assay [17] and in assay [18] was inactive. Moreover, the activity change, positive = activation in [11] (at 92.4 µM (top of the series)) was 8.94% (inactive) and -18.7% (inactive).

As for `Cn1cc(-c2ccccc2)c(=O)c(-c2cccc(C(F)(F)F)c2)c1`, the Potency entry in assay [19], in assay [20], in [2], in assay [3], in assay [5] and in [6] was “inactive” each time. Moreover, the Potency entry in assay [7], in assay [9], in assay [10], in [13], in assay [14] and in assay [16] was “inactive” each time. The call in assay [4], in [8], in [12], in [15], in assay [17] and in assay [18] was inactive. Further, the activity change, positive = activation in [11] (at 92.4 µM (top of the series)) was -9.79% (inactive) and -18.6% (inactive).

`CCCCN(CC)C(=O)SCCC`: the Potency result in assay [1], in [19], in assay [20], in assay [2], in assay [5] and in assay [6] was “inactive” each time. Also, the Potency result in [7], in assay [9], in [14] and in assay [16] was “inactive” throughout. Moreover, the outcome in [12], in assay [17] and in assay [18] was inactive. The Potency result in [13] is “inactive and 19.5 µM (active)”.

Consider `CCCCN(CCCC)SN(C)C(=O)Oc1cccc2c1OC(C)(C)C2`, for which the Potency result in [1], in assay [19], in assay [2], in assay [5], in assay [6] and in [14] was “inactive” each time. Further, the Potency entry in assay [16] was “inactive”. Besides, the compound was called inactive in assay [8], in assay [12] and in assay [18].

Turning to `COCCl`, the Potency result in assay [19], in assay [20], in assay [2], in assay [3], in [5] and in [6] was “inactive” in each case. Moreover, the Potency entry in [7], in assay [9], in [10], in assay [13], in assay [14] and in assay [16] was “inactive” throughout. In addition, the compound was classed as inactive in [4], in assay [8], in [12], in [15], in [17] and in assay [18]. Further, the results for the activity change, positive = activation in [11] (at 42.5 µM (top of the series)) and in assay [11] (at 92.4 µM (top of the series)) were 1.1% (inactive) and -18.8% (inactive), respectively.

With `CC(C)C#N`, the Potency entry in assay [1], in assay [19], in assay [20], in [2], in assay [5] and in assay [6] was “inactive” throughout. The Potency entry in assay [7], in [9], in assay [13], in assay [14] and in assay [16] was “inactive” each time. Also, the result in assay [12], in [17] and in [18] was inactive.

Regarding `Cc1cccc([N+](=O)[O-])c1`, the Potency result in [1], in assay [2], in [3], in [5], in [6] and in assay [9] was “inactive” each time. The Potency entry in assay [10], in assay [13], in [14] and in [16] was “inactive” in each case. Moreover, the compound was called inactive in assay [8], in [12], in assay [15], in [17] and in assay [18]. In assay [11] (at 92.4 µM (top of the series)), the activity change, positive = activation was 5.45% (inactive) and 0.517% (inactive).
